Experimental data published in PubChem BioAssay AID588849 (Broad Institute, 2011).
Potency and affinity values are given separately. The source made the active and inactive calls. Entries that show only a call come without a potency. How the calls were made is not given here.

Each molecule was assayed against CAAX prenyl protease 2 (Homo sapiens) (UniProt Q9Y256) (assay: inhibition of Ras-converting CAAX protease Rce1 – biochemical, yeast membranes, quenched-peptide fluorescence, cherry-pick, dose response (AID 588849)). Conditions: yeast membrane fractions expressing human Rce1, quenched-peptide fluorescence, 4 h; series mostly up to 10 µM.
Chain of CAAX prenyl protease 2 (Homo sapiens) (Q9Y256 whole entry, looked up): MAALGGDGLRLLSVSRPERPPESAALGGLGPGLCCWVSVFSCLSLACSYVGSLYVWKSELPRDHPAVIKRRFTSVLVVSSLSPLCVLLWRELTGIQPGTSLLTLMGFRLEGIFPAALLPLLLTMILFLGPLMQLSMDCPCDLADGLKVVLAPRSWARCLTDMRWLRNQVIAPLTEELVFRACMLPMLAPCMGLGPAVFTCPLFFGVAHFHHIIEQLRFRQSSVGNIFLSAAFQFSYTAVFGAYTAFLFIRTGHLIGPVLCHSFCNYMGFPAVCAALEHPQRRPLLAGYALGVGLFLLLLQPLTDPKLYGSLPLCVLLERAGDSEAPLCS
With `Cc1nccc2c1[nH]c1ccccc12` the outcome was “inactive”.
`Cc1ccc(-c2nc3ccc(C)cn3c2CC(=O)N(C)C)cc1` was tested, and the outcome was “inactive”.
With `COCCCn1c(N)c(C(=O)NCc2ccco2)c2nc3ccccc3nc21` the outcome was “inactive”.
For `c1ccc(CCCN2CCN(CCOC(c3ccccc3)c3ccccc3)CC2)cc1`, the outcome was “inactive”.
In the case of `CN1CCN(c2ccc([N+](=O)[O-])c(Sc3nncn3C)c2)CC1`, the outcome is reported as “inactive”.
For `Cc1oc(-c2cccs2)nc1CSCC(=O)N1CCC2(CC1)OCCO2`, the outcome was “inactive”.
For `COc1ccc2c3c([nH]c2c1)C(C)=NCC3`, the outcome was “inactive”.
In the case of `Clc1ccc(C[n+]2c(-c3ccccc3)cc(-c3ccccc3)cc2-c2ccccc2)cc1`, the outcome is reported as “inactive”.
In the case of `Cc1ccc(-c2cc(-c3ccccc3)cc(-c3ccccc3)[n+]2-c2ccccc2)cc1`, the outcome is reported as “inactive”.
In the case of `CCOC(=O)[C@@H]1[C@H]2COc3ccc(Br)cc3[C@@H]2N2C(=O)N(c3cccc(C)c3)C(=O)[C@]12C`, the outcome is reported as “inactive”.
For `C=CC[N+]1(C)CC[C@]23c4c5ccc(O)c4O[C@H]2C(=O)CC[C@@]3(O)[C@H]1C5` (some centres undefined), the outcome was “inactive”.
With `Cc1ccnc(-n2c(-c3ccco3)nc3ccccc3c2=O)c1` the outcome was “inactive”.
For `CN1CC(C(=O)c2ccc(Cl)cc2)C(c2ccc(Cl)cc2Cl)C1` (centres undefined), the outcome was “inactive”.
With `C=CCn1c(O)c(C(CC)=Nc2ccc(N(CC)CC)cc2)c(=O)[nH]c1=O` the outcome was “inactive”.
